ALOX12 inh – inhibitors of human 12S-lipoxygenase ALOX12; P18054; purified 12hLO, xylenol orange hydroperoxide absorbance; Potency, µM (top dose mostly 108 µM), without a hit: top-dose activity change, negative = inhibition, hits mostly inhibitors; 1.1% of 580,000 active; AID 1671190
Target sequence (P18054 whole entry, looked up): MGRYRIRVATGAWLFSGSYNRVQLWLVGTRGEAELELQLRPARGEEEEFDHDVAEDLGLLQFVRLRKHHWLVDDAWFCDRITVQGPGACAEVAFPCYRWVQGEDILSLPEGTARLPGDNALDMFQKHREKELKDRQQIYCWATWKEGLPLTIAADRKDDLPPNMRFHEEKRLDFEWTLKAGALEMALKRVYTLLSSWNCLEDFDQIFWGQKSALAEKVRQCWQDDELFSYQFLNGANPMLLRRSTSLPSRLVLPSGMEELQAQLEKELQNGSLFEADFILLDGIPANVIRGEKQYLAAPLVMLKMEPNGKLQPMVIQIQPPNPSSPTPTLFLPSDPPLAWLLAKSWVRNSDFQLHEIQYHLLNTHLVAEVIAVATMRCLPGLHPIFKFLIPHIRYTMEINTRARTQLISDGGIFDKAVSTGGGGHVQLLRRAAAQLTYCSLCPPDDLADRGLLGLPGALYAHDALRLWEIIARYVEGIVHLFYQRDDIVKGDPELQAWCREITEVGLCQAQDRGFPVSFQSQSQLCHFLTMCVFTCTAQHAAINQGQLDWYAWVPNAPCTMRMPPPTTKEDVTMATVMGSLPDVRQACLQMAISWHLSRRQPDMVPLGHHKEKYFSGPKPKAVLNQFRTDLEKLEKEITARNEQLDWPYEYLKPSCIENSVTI
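Purified human 12hLO (150 nM final) in 25 mM Hepes, 0.01% Triton X-100, pH 7.0 was preincubated 15 min at room temperature with compound. Then 40 uM arachidonic acid was added, 30 min. Hydroperoxide was read by Fe-XO absorbance ratio 573/405 nm.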
TDP1 cell CPT – DT40-hTDP1 cell growth loss with CPT; chicken DT40 Tdp1-/-;hTDP1 cells + 20 nM CPT, ATP luminescence, 48 h; Potency, µM (highest dose often 46.2 µM), without a hit: at the highest dose activity change, negative = growth inhibition, most hits filed as inhibitors; 12% of 420,000 active; further: nearly all actives have a fitted effect of over 55% in size
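Cell growth measured by CellTiter-Glo luminescence after a minimum 48 h, 37 C compound exposure with 20 nM CPT in Tdp1-knockout DT40 cells stably expressing hTDP1, seeded 400/well; qHTS titration format.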
VP16 counter – Gal4-VP16 reporter inhibition counter-screen. Drosophila S2 Gal4-VP16 UAS-luciferase, luminescence, 20 h. Potency, µM (titrated, usually from 53.6 µM), inactives show top-dose activity, negative = inhibition, most hits filed as inhibitors. 3.5% of 310,000 active. AID 2546;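 further: Gal4-VP16 expression switched on by copper sulfate through the metallothionein promoter; nearly all actives have a fitted effect of over 50% in size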
ELG1 repair inh – ELG1-dependent DNA repair inhibition | HEK293T ELG1-luciferase reporter, luminescence, 16 h; DNA damage induced by 5-fluorouridine | Potency, µM (series often up to 46.1 µM), for the others: at the top dose activity change, negative = inhibition, hits mostly inhibitors | 2.3% of 330,000 active | AID 504467; further: nearly all actives have a fitted effect of over 55% in size
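Overnight (16 hr) co-exposure of 2,000 cells/well to 5-fluorouridine and compound at 37 °C preceded detection. Luciferase was quantified via ONE-Glo luminescence; loss of signal denotes inhibition.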
DT40 TDP1 no CPT – qHTS for Inhibitors of human tyrosyl-DNA phosphodiesterase 1 (TDP1): qHTS in cells in absence of CPT | DT40 Tdp1-/- hTDP1 cells, no CPT, ATP luminescence, 48 h | Potency, µM (doses to about 46.2 µM), for the others: top-dose activity change, negative = growth inhibition, hits mostly inhibitors | 15% of 420,000 active | AID 686978, 2013; further: nearly all actives have a fitted effect of over 55% in size
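Growth kinetics read by CellTiter-Glo luminescence after ≥48 hr at 37 °C. Cells: DT40 Tdp1-/- stably carrying human TDP1, 400 per well, compound exposure in the absence of CPT (DMSO vehicle).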
RORg inh – inhibitors of mouse ROR gamma transcriptional activity; P51450; AID 2551; Drosophila S2 Gal4-RORgamma UAS-luciferase reporter, 20 h; Potency, µM (highest dose often 53.6 µM), for the others: top-dose activity change, negative = inhibition, usual class: inhibitors; 5.4% of 310,000 active; further: nearly all actives have a fitted effect of over 60% in size
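Drosophila Schneider cells stably carrying a metallothionein-driven Gal4 DBD–ROR gamma fusion and a UAS-Photinus luciferase reporter were exposed to compound for 1 hr, then induced with copper sulfate (700 uM final) for 20 hr at ambient temperature before luminescence reading.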
Active calls of the source: *; ? = inconclusive; nt = not tested or not shown; [ ] = another dose, or the depositor's remark. The list is not random: actives were taken first. Their share in the collection is about 15%. The call rests on the fitted dose curve; in most records, active means well fitted curve in the direction sought with a large enough effect; inconclusive means small, poorly fitted or top-dose-only effect, or another doubt; inactive means no such curve, though single readings can be large; an effect the other way counts as inactive or inconclusive. On the % scale 0 is the no-effect control and ±100 the full control effect; potency means the concentration at half of the fitted maximal effect.

SMILES	ALOX12 inh	TDP1 cell CPT	VP16 counter	ELG1 repair inh	DT40 TDP1 no CPT	RORg inh
CCN(CC)S(=O)(=O)c1ccc(N2CCOCC2)c(NC(=O)C2CC2)c1	-12%	8%	nt	13%	3%	nt
CCOC(=O)c1ccc(NC(=O)CS(=O)(=O)Cc2nc(-c3ccccc3C)oc2C)cc1	18%	nt	nt	nt	nt	nt
COc1cccc(CN(C)C(=O)CN2CCCC2c2ccc3c(c2)OCCO3)c1OC (configuration not stated)	0%	nt	nt	nt	nt	nt
COc1ccccc1/C=C1\SC(=S)N(CCC(=O)NCCc2ccc(O)cc2)C1=O	-7%	?	-13%	-5%	16µM*	2%
COc1ccc(C(=O)N2[C@@H]3CC[C@H]2CC(NC(=O)c2cnc(C)cn2)C3)cc1F (some centres not stated)	3%	nt	nt	nt	nt	nt
Cc1occc1C(=O)N1CCN(C(c2ccccc2)c2ccccc2)CC1	-10%	?	-11%	-25%	?	-12%
Cc1cc2oc(C(=O)N(Cc3ccccc3)C3CCS(=O)(=O)C3)c(C)c2cc1C (configuration not stated)	0%	26µM*	-25%	-10%	16µM*	-34%
O=C(CCc1nc2ccccc2c(=O)[nH]1)NCCN1C(=O)S/C(=C\c2ccc(Cl)cc2Cl)C1=O	?	8.2µM*	nt	-11%	4.6µM*	nt
Cc1c(C#N)c(NC(=O)CCl)n(Cc2cccs2)c1C	-21%	5.2µM*	?	?	2.6µM*	-13%
NC(=O)c1csc(-c2ccncc2)n1	0%	-4%	-14%	0%	-20%	-4%
COc1ccc(-c2nc3ccc(C)cn3c2Cc2ccc(C)cc2)cc1OC	?	23µM*	nt	nt	15µM*	nt
CCCCCOc1ccc(C(=O)C(c2ccccc2)N2CCOCC2)cc1 (configuration not stated)	?	21µM*	-22%	-19%	?	3%
O=C(Nc1cccn(Cc2c(Cl)cccc2Cl)c1=O)C1CC1	4%	?	2%	?	?	17%
CCOC(=O)c1sc(NC(=O)/C=C/c2ccc(F)cc2)nc1C	11%	?	-2%	-1%	?	12%
CN1C[C@H](O)C[C@H]1c1nnc2n1CCN(C(=O)c1ccoc1)CC2	27%	nt	nt	nt	nt	nt
Cc1ccccc1C(=O)Nc1ccc(S(=O)(=O)N2CCC(c3nc4ccccc4s3)CC2)cc1	-22%	13µM*	nt	nt	21µM*	nt
NC[C@H]1O[C@@H]2C[C@@H](CC(=O)N3CCC(F)(F)C3)O[C@@H]2[C@@H]1O	1%[176 µM]	nt	nt	nt	nt	nt
CCC(=O)N1N=C(c2ccccc2)CC1c1ccc2nccnc2c1 (configuration not stated)	-18%	nt	nt	nt	nt	nt
Clc1ccc(-c2nc3ccc(Br)cn3c2Cc2ccccc2)cc1	?	23µM*	nt	nt	21µM*	nt
Cc1c2cnn(CC(=O)NC(C)C)c(=O)c2c(C)n1Cc1cccc(Cl)c1	7%	-28%	nt	nt	?	nt
Cc1noc(C)c1CC(=O)N1CC[C@@H]2CN(S(C)(=O)=O)[C@@H]2C1	1%	nt	nt	nt	nt	nt
CC(C)NC(=O)CSc1nc(C2CC2)nc2ccccc12	-25%	nt	nt	nt	nt	nt
CCCc1nc(SCC(=O)Nc2nnc(CC)s2)c2c(=O)n(C)c(=O)n(C)c2n1	2%	6.5µM*	5µM*	?	3.3µM*	-21%
COc1ccc(N2CCN(C3CCCCC3NS(=O)(=O)c3ccc(Cl)cc3)CC2)cc1 (configuration not stated)	20%	?	-5%	-27%	?	3%
COc1cc(CN(C)C2CCOc3ccccc32)ccc1F (configuration not stated)	49%[176 µM]	nt	nt	nt	nt	nt
O=C(NCCc1ccccc1)c1ccc(-c2ccc(F)c(F)c2)c2ccoc12	5%	16µM*	nt	nt	4.1µM*	nt
O=C(Cn1c(=O)n(Cc2ccccc2)c(=O)c2oc3ccccc3c21)Nc1ccc(Cl)cc1	-15%	?	nt	nt	18µM*	nt

Assay outcomes deposited in PubChem BioAssay by National Center for Advancing Translational Sciences (NCATS).
